Experimental data as given in PubChem BioAssay AID1852 (Sanford-Burnham Center for Chemical Genomics, 2009).
The campaign covered roughly 2,500 compounds. About 1,100 (44%) were called active.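 Rule for the calls: active = inhibition above 50% at 4 µM in the single-point screen; inactive = inhibition of 50% or less.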 The set was probably picked from earlier hits. The list shows a part of the results.

test: blockers of TNF-a NF-kB luciferase induction – cell-based, HEK293T NF-kB-Luc, luminescence, selectivity assay for NOD1/NOD2 signaling inhibitor project, primary screen (AID 1852); conditions: TNF-a induced, 14 h, at 4 µM, active compounds read high

SMILES	inhibition
COc1cc(/C=C2/CCC/C(=C\c3cc(O)c(OC)c(Cl)c3)C2=O)cc(Cl)c1O	108% (active)
COc1nc(Nc2nc3ccccc3c(=O)[nH]2)nc2ccc(C)cc12	67.4% (active)
CCN(CC)c1nc(N2CCOCC2)nc2ccccc12	2% (inactive)
Cc1nc(SCC(=O)Nc2nc3ccccc3s2)c(C#N)c(C)c1C	61.7% (active)
Cc1oc(-c2ccccc2Cl)nc1CSc1nc2c(c(=O)[nH]1)CCCC2	19.1% (inactive)
N=C1S/C(=C\c2ccc(-c3cccc(Cl)c3)o2)C(=O)N1c1nccs1	108% (active)
COc1ccc(-c2cn[nH]c2-c2ccc(OC)cc2)cc1	63.6% (active)
COCCOC(=O)c1[nH]c2c(c1C)C(=O)CC(c1cc(OC)c(OC)c(OC)c1)C2 (centres undefined)	58.3% (active)
Cc1cc(N/N=C/c2ccccc2[N+](=O)[O-])nc(-n2nc(C)cc2C)n1	1.1% (inactive)
O=C1C(=O)N(c2nccs2)C(c2ccccc2)/C1=C(\O)c1ccc2c(c1)OCCO2 (centres undefined)	31.4% (inactive)
O=C(c1ccc(Cn2c(=S)[nH]c3ccccc3c2=O)cc1)N1CCN(c2ccccn2)CC1	17.4% (inactive)
COc1ccc(/C=c2/sc3nc(-c4ccccc4)c(-c4ccccc4)n3c2=O)cc1	-25.7% (inactive)
CCN(CC)S(=O)(=O)c1cccc(NC(=O)CNc2cccc(S(=O)(=O)N3CCCC3)c2)c1	41.7% (inactive)
O=C(/C=C/c1cccs1)Nc1sc2c(c1C(=O)O)CCCC2	17.8% (inactive)
C=CCn1c(Oc2ccccc2F)nc2c1c(=O)n(C)c(=O)n2C	78.4% (active)
COc1cc(SC)ccc1C(=O)Nc1nc2ccccc2[nH]1	103% (active)
O=C(COc1ccc(Cl)cc1)Nc1nc(-c2ccc(S(=O)(=O)N3CCOCC3)cc2)cs1	26.4% (inactive)
COc1cc(OC)c(OC)cc1/C=C/C(=O)c1ccc(NS(=O)(=O)c2ccc(C)cc2)cc1	70.3% (active)
S=c1[nH]nc(C2CCCCC2)n1/N=C/c1ccncc1	82.9% (active)
O=C(O)CCn1cc(/C=C/C(=O)c2ccc(Cl)cc2)c(-c2cccc(Br)c2)n1	-4.4% (inactive)
COC(=O)/C=C\C(=O)Nc1cccc([N+](=O)[O-])c1	28.4% (inactive)
O=C(Nc1ccc(Cc2ccncc2)cc1)c1ccc(S(=O)(=O)N2CCCC2)cc1	50.3% (active)
Cc1cccc(/C=N/NC(=O)c2cccc([N+](=O)[O-])c2)n1	97.4% (active)

SMILES	inhibition
CC(Nc1ncnc2ccccc12)c1ccccc1 (centres undefined)	83.3% (active)
O=C(Nc1ccc(C(F)(F)F)cc1)C1CCN(S(=O)(=O)c2ccc(N3CCCC3=O)cc2)CC1	63.7% (active)
C=C1CC2C(CCC3(C)C2CCC3(O)C(C)=O)C2(C)CCC(=O)C=C12 (centres undefined)	13.6% (inactive)
COc1ccccc1NS(=O)(=O)c1cccc(NC(=O)c2ccc3ccccc3n2)c1	15.4% (inactive)
Cc1noc2ncnc(Oc3ccc(Cl)cc3Cl)c12	-0.2% (inactive)
Cc1c(Nc2c3ccccc3nc3ccccc23)c(=O)n(-c2ccccc2)n1C	27.4% (inactive)
COc1cc(/C=C2/C(=O)NN(c3ccc(Cl)cc3)C2=O)cc(Br)c1O	-1.7% (inactive)
Cc1sc2ncnc(Sc3nnnn3-c3ccc(Cl)cc3)c2c1C	87% (active)
Brc1ccc2ncnc(NCc3ccco3)c2c1	60.4% (active)
O=c1cc(CSc2ccc(Cl)cc2)nc(-c2ccccn2)[nH]1	102% (active)
Cc1ccc(C)c(N2CCN(C(=O)CCS(=O)(=O)c3ccc4c(c3)NC(=O)CO4)CC2)c1	28.3% (inactive)
COc1cccc(NS(=O)(=O)c2ccc3c(c2)CCN3C(C)=O)c1	41.6% (inactive)
CSc1nnc(NC(=O)c2nc(S(=O)(=O)Cc3ccc(C)cc3)ncc2Cl)s1	98.9% (active)
CC(=O)c1ccc(N2CCN(c3ccnc4cc(Cl)ccc34)CC2)cc1	45.2% (inactive)
N=C1S/C(=C\c2ccco2)C(=O)N1c1nccs1	105% (active)
Cc1ccc2c(c1)CCCN2S(=O)(=O)c1cccc(C(=O)Nc2ccccc2C(=O)O)c1	5.4% (inactive)
O=C(NCc1ccco1)c1sc(=S)n2c1[nH]c(=O)c1ccccc12	54.1% (active)
COc1ccc(S(=O)(=O)NC(C)C(=O)Nc2cccc([N+](=O)[O-])c2)cc1 (centres undefined)	36.7% (inactive)
CCN(CC)S(=O)(=O)c1cc(OC)ccc1N=Nc1ccc(O)c2ncccc12	-1.5% (inactive)
CCOC(=O)c1c(NC(=S)NCCc2ccccc2)sc2c1CC(C(C)C)OC2 (centres undefined)	82.3% (active)
O=C(NC(c1ccc(Cl)cc1)c1c(O)ccc2ccccc12)c1ccccc1 (centres undefined)	78.3% (active)
Cn1c(=O)[nH]c(=O)c2c1nc(N1CCC(Cc3ccccc3)CC1)n2Cc1ccccc1	41.2% (inactive)
COc1ccc(S(=O)(=O)NCC2CCCN(Cc3cccnc3)C2)cc1 (centres undefined)	-9.5% (inactive)

SMILES	inhibition
O=C(NC(NC(=S)Nc1ccccc1)C(Cl)(Cl)Cl)c1cccc(Cl)c1 (centres undefined)	23.1% (inactive)
COc1ccccc1OCC(=O)OC/C(O)=C(\C#N)c1nc2ccccc2[nH]1	98.2% (active)
CCOc1cccc2sc(NC(=O)CCS(=O)(=O)c3ccccc3)nc12	-6.7% (inactive)
O=C(Nc1ccc(Oc2cccnc2)nc1)c1ccc(C(F)(F)F)cc1	42.6% (inactive)
O=[N+]([O-])c1ccc(NC(=S)NCc2ccc(F)cc2)cc1	22.1% (inactive)
CN(C(=O)/C=C/c1ccc([N+](=O)[O-])s1)c1ccccc1	37.1% (inactive)
COc1ccc2c(C(=O)CCl)c[nH]c2c1	66.7% (active)
CC1CCCCC1NC(=O)/C(C#N)=C/C=C/c1ccccc1[N+](=O)[O-] (centres undefined)	47.1% (inactive)
Cn1nccc1C(=O)N/N=C/c1c(O)ccc2ccccc12	66.6% (active)
COc1ccc(CNc2ncnc3ccccc23)cc1	65.6% (active)
Cc1ccc(C)c(Oc2cc(NC(=O)CCCn3nc(C)c([N+](=O)[O-])c3C)cc([N+](=O)[O-])c2)c1	-13.6% (inactive)
COc1ccc2[nH]c(C(=O)N/N=C/c3ccc(O)cc3O)cc2c1	48.1% (inactive)
Cn1ncc([N+](=O)[O-])c1C(=O)Nc1ccc(-c2ccccc2)cc1	-39.7% (inactive)
CCCNc1c(NS(=O)(=O)c2ccc3c(c2)CCCC3)c(=O)oc2ccccc12	-3.6% (inactive)
Cc1ccc(N=Nc2ccc(O)c3ncccc23)cc1C	105% (active)
COc1ccc(O)c(-c2[nH]ncc2C(=O)c2ccccc2)c1	9.4% (inactive)
COc1ccccc1Nc1nc(-c2sc(NC(=O)c3ccco3)nc2C)cs1	82.3% (active)
O=C(/C(=C/c1ccc(Cl)cc1)c1nc2ccccc2[nH]1)c1cccs1	106% (active)
N#C/C(=C\C=C\c1ccccc1[N+](=O)[O-])C(=O)NC1CCCCC1	61.6% (active)
O=S(=O)(Nc1nc2ccccc2nc1Cl)c1ccc(Br)cc1	20.8% (inactive)
CCOC(=O)C(=Cc1ccc(OCc2ccc([N+](=O)[O-])cc2)c(OC)c1)C(=O)OCC	11.6% (inactive)
COc1cccc(C(=O)Nc2sc3c(c2C(=O)O)CCCC3)c1	30.7% (inactive)
Nc1ncnc(NCc2ccc(F)cc2)c1[N+](=O)[O-]	60.6% (active)

SMILES	inhibition
COc1ccc(NC(=O)CSc2ccc(-c3cccs3)nn2)c(OC)c1	72.8% (active)
Cc1cc(N2CCOCC2)c2c(N)c(Br)cc(C)c2n1	80.6% (active)
CCN1CCN(S(=O)(=O)c2ccc(Cl)c(C(=O)Nc3cc(Cl)ccc3N3CCOCC3)c2)CC1	28.9% (inactive)
COCCN(Cc1ccccc1)C(=O)c1cc(-c2ccc(OC)c(OC)c2)nc2ccccc12	20% (inactive)
COc1ccc(NS(=O)(=O)c2ccc3oc(SC(C)C(N)=O)nc3c2)cc1 (centres undefined)	2.2% (inactive)
Cn1ncc([N+](=O)[O-])c1C(=O)Nc1cccc(Cl)c1	92.6% (active)
CSC(=S)N/N=C(\C)c1ccc(Br)cc1	11.8% (inactive)
Cc1ccc(-c2n[nH]c(=O)c3ccccc23)cc1S(=O)(=O)Nc1ccccc1	14.6% (inactive)
O=C(OCn1ncc(Cl)c(Cl)c1=O)c1ccc(F)cc1	83.1% (active)
C/C(=N\NC(=O)c1n[nH]c2c1CCC2)c1cccs1	46.3% (inactive)
Cc1ccc(C(C)C)c(OCc2ccc(C(=O)N/N=C/c3ccc(C(=O)O)cc3)cc2)c1	64.9% (active)
COc1cccc(/C=N/NC(=O)c2c(C)nc3ccc(Cl)cn23)c1O	46.8% (inactive)
Cc1cc(C(=O)CCl)c(C)n1CCc1ccccc1	47.1% (inactive)
COc1ccc(CC2(CO)CCN(CC3=Cc4cc(Cl)ccc4OC3)CC2)cc1	44% (inactive)
CC1Cc2cc(-c3csc(NC(=O)Cc4cccs4)n3)ccc2N1S(C)(=O)=O (centres undefined)	60.6% (active)
CC(C)(C)C(=O)Cn1ncc(Cl)c(Cl)c1=O	10.7% (inactive)
COc1ccc(NC(=O)/C(Cl)=C(/Cl)S(=O)(=O)Cc2ccccc2)cn1	92.3% (active)
O=C(NCc1cccnc1)/C(=C\c1ccc(-c2cccc(Cl)c2)o1)S(=O)(=O)c1ccccc1	91.5% (active)
O=C(Nc1nc2c(F)cc(F)cc2s1)c1ccc([N+](=O)[O-])o1	-4% (inactive)
COc1ccc(N2C(=O)C(Cl)=C(Oc3cccc(OC)c3)C2=O)cc1	13% (inactive)
